Measured values: PubChem BioAssay (NCATS)
Results filed as inconclusive are left out. Calls of active or inactive are those of the source. Calls come from the whole dose curve; as a rule, active = well fitted curve in the direction sought with a large enough effect; inconclusive = small, poorly fitted or top-dose-only effect, or another doubt; inactive = no such curve, though single readings can be large; an effect the other way counts as inactive or inconclusive. Where a SMILES comes first, the peptide text is derived from it. The star is where a group is joined. AMC = Cc1cc(=O)oc2cc(N*)ccc12; Cbz = O=C(OCc1ccccc1)*

Tests used:
[1] = tested on: CRL-7250; assay: Cytotoxic Profiling of Annotated Libraries Using Quantitative High-Throughput Screening (AID 1296008); conditions: Five cell lines viability, CellTiter-Glo ATP luminescence, 48-72 h; max response: hits give low values; note: nearly all actives have a fitted effect of over 60% in size; for max response: % is set by controls: 0 for no effect and ±100 for the full control effect
In short: (§1)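 Compounds were pin-transferred onto cells and incubated 48 or 72 hr at 37 degree Celsius, 95% humidity. CellTiter-Glo was added, plates sat 10 min at room temperature, then ATP-coupled luminescence was imaged as the viability read-out.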

[2] = tested on: HEK293; assay: as above; conditions: Five cell lines viability, CellTiter-Glo ATP luminescence, 48-72 h; max response: hits give low values
In short: as §1

[3] = tested on: HaCat; assay: as above; conditions: Five cell lines viability, CellTiter-Glo ATP luminescence, 48-72 h; max response: hits give low values
In short: as §1

[4] = tested on: KB-3-1; assay: as above; conditions: Five cell lines viability, CellTiter-Glo ATP luminescence, 48-72 h; max response: hits give low values
In short: as §1

[5] = tested on: NIH3T3; assay: as above; conditions: Five cell lines viability, CellTiter-Glo ATP luminescence, 48-72 h; max response: hits give low values
In short: as §1

[6] = tested on: HACAT; assay: qHTS assay to identify novel small-molecules to repurpose for Merkel cell carcinoma treatment (AID 1296009); conditions: MCC and control cell lines, CellTiter-Glo viability, 72 h; at 44.8 µM (top of the series) unless noted; note: nearly all actives have a fitted effect of over 60% in size
In short: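 Viability readout: ATP luminescence (CellTiter-Glo) after 72 hr drug exposure at 37 degree celsius. Dose-response format was 8 points for NPC and 11 points for MIPE; data normalized to in-plate controls.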

[7] = tested on: C33A; assay: Primary qHTS to identify gynecologic anti-cancer compounds using libraries of approved drugs and bioactive compounds (AID 1345084); conditions: Gynecologic cancer cell panel viability, ATPlite luminescence, 48 h; series mostly up to 57.5 µM; note: % is set by controls: 0 for no effect and ±100 for the full control effect; nearly all actives have a fitted effect of over 55% in size
In short: (§2)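 Five-point cytotoxicity, 48 h drug exposure at 37 C, 5% CO2, on cells seeded 16 h beforehand. ATP content read by ATPlite luminescence.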

[8] = tested on: CAOV3; assay: as above; conditions: Gynecologic cancer cell panel viability, ATPlite luminescence, 48 h; series mostly up to 57.5 µM
In short: as §2

[9] = tested on: CASKI; assay: as above; conditions: Gynecologic cancer cell panel viability, ATPlite luminescence, 48 h; series mostly up to 57.5 µM
In short: as §2

[10] = tested on: Es-2; assay: as above; conditions: Gynecologic cancer cell panel viability, ATPlite luminescence, 48 h; series mostly up to 57.5 µM
In short: as §2

[11] = tested on: HeLa; assay: as above; conditions: Gynecologic cancer cell panel viability, ATPlite luminescence, 48 h; series mostly up to 57.5 µM
In short: as §2

[12] = tested on: Hek293T; assay: as above; conditions: Gynecologic cancer cell panel viability, ATPlite luminescence, 48 h, control line for the selectivity index; series mostly up to 57.5 µM
In short: as §2

[13] = tested on: JEG-3; assay: as above; conditions: Gynecologic cancer cell panel viability, ATPlite luminescence, 48 h; series mostly up to 57.5 µM
In short: as §2

[14] = tested on: OV90; assay: as above; conditions: Gynecologic cancer cell panel viability, ATPlite luminescence, 48 h; series mostly up to 57.5 µM
In short: as §2

[15] = tested on: PA-1; assay: as above; conditions: Gynecologic cancer cell panel viability, ATPlite luminescence, 48 h; series mostly up to 57.5 µM
In short: as §2

COc1ccc(C(=O)OC2C3C=COC(OC4OC(CO)C(O)C(O)C4O)C3C3(CO)OC23)cc1OC (stereo not given)
inactive: max response [1] -2.32% | max response [2] 1.41% | outcome [3] | max response [4] 3.28% | max response [5] -4.72% | outcome [6] inactive [at 17.4 µM] | Potency [7] | Potency [8] | outcome [9] | Potency [10] | Potency [11] | Potency [12] | Potency [13] | Potency [14] | Potency [15]

CC1(C)CCC[C@@]2(C)[C@H]1[C@H](O)C=C(CO)[C@]2(O)CO
inactive: max response [1] -0.0206% | max response [2] -0.502% | outcome [3] | max response [4] 6.19% | max response [5] -5.75% | outcome [6] | Potency [7] | Potency [8] | outcome [9] | Potency [10] | Potency [11] | Potency [12] | Potency [13] | Potency [14] | Potency [15]

COC(=O)C1=CO[C@@H](O[C@@H]2O[C@H](CO)[C@@H](O)[C@H](O)[C@H]2O)[C@H]2[C@@H]1[C@H](O)C[C@]2(C)O
inactive: outcome [1] | max response [2] -1.47% | outcome [3] | outcome [4] | max response [5] -11.4% | outcome [6] inactive [at 17.4 µM] | Potency [7] | Potency [8] | outcome [9] | Potency [10] | Potency [11] | Potency [12] | Potency [13] | Potency [14] | Potency [15]

CC(C)=CCc1c(O)cc2oc3cc(C)cc(O)c3c2c1C
inactive: max response [1] 2.07% | max response [2] -2.32% | outcome [3] | max response [4] -6.44% | max response [5] 3.67% | outcome [6] | Potency [7] | Potency [8] | outcome [9] | Potency [10] | Potency [11] | Potency [12] | Potency [13] | Potency [14] | Potency [15]

O=C(O)c1cccc(CN2C(=O)/C(=C(\c3ccccc3)c3ccc(Cl)cc3)c3ccccc32)c1
inactive: max response [1] 3.11% | max response [2] -10.4% | outcome [3] | max response [4] 5.03% | max response [5] -3.22% | outcome [6] | Potency [7] | Potency [8] | outcome [9] | Potency [10] | Potency [11] | Potency [12] | Potency [13] | Potency [14] | Potency [15]

N=C(N)c1ccc2nc(-c3cc(CC(=O)NC(CC(=O)O)C(=O)O)cc(-c4cc(S(N)(=O)=O)ccc4O)c3O)[nH]c2c1 (stereo not given)
inactive: max response [1] -1.88% | max response [2] 1.8% | outcome [3] | outcome [4] | max response [5] -8.69% | outcome [6] | Potency [7] | Potency [8] | outcome [9] | Potency [10] | Potency [11] | Potency [12] | Potency [13] | Potency [14] | Potency [15]

CC(C)c1ccc2c(c1)C(O)CC1C(C)(C(=O)O)CCCC21C (stereo not given)
inactive: max response [1] -4.34% | max response [2] 2.95% | outcome [3] | max response [4] -15.9% | max response [5] -2.12% | outcome [6] | Potency [7] | Potency [8] | outcome [9] | Potency [10] | Potency [11] | Potency [12] | Potency [13] | Potency [14] | Potency [15]

Cc1cc(-n2c(=O)[nH]c(=O)n(C)c2=O)ccc1Oc1ccc(SC(F)(F)F)cc1
inactive: max response [1] -0.879% | max response [2] 4.1% | outcome [3] | max response [4] 1.4% | outcome [5] | outcome [6] | Potency [7] | Potency [8] | outcome [9] | Potency [10] | Potency [11] | Potency [12] | Potency [13] | Potency [14] | Potency [15]

COC(=O)[C@]1(C)CCC[C@@]2(C)C(=O)CC[C@H]3C(=O)C=C(CC[C@@H]21)C3O (stereo not given in full)
inactive: max response [1] -8.93% | max response [2] -5.09% | outcome [3] | max response [4] -0.869% | max response [5] 1.41% | outcome [6] | Potency [7] | Potency [8] | outcome [9] | Potency [10] | Potency [11] | Potency [12] | Potency [13] | Potency [14] | Potency [15]

Cc1cc(=O)oc2cc(NC(=O)[C@H](CCC(=O)O)NC(=O)[C@H](CC(C)C)NC(=O)[C@H](CC(C)C)NC(=O)OCc3ccccc3)ccc12 (Cbz-Leu-Leu-Glu-{AMC})
inactive: max response [1] -3.16% | max response [2] -3.22% | outcome [3] | max response [4] 3.3% | max response [5] -20.3% | outcome [6] | Potency [7] | Potency [8] | outcome [9] | Potency [10] | Potency [11] | Potency [12] | Potency [13] | Potency [14] | Potency [15]

C/C(=C\CC[C@H](CO)[C@@H]1CC[C@]2(C)C3=C(CC[C@@]12C)[C@@]1(C)CCC(=O)C(C)(C)C1CC3)C(=O)O (stereo not given in full)
inactive: max response [1] -4.82% | max response [2] -7.09% | outcome [3] | max response [4] 6.51% | max response [5] -2.55% | outcome [6] inactive [at 17.4 µM] | Potency [7] | Potency [8] | outcome [9] | Potency [10] | Potency [11] | Potency [12] | Potency [13] | Potency [14] | Potency [15]

COc1c2c(c(C)c3c1C(=O)OC3)OC1(C)CC(O)C34OC(O)(CCC3(C)C1C2)OC4(C)C (stereo not given)
inactive: outcome [1] | max response [2] -9.5% | outcome [3] | max response [4] 7.14% | max response [5] 2.29% | outcome [6] inactive [at 17.4 µM] | Potency [7] | Potency [8] | outcome [9] | Potency [10] | Potency [11] | Potency [12] | Potency [13] | Potency [14] | Potency [15]

COC(=O)C(CC1(O)c2ccccc2N2C(=O)C(C)(C)N(O)C21)n1cnc2ccccc2c1=O (stereo not given)
inactive: outcome [1] | max response [2] 3.97% | outcome [3] | max response [4] 0.0146% | max response [5] 2.61% | outcome [6] inactive [at 17.4 µM] | Potency [7] | Potency [8] | outcome [9] | Potency [10] | Potency [11] | Potency [12] | Potency [13] | Potency [14] | Potency [15]

C=CC1(C)CC2CCC3C(C)(C(=O)O)CCCC3(C)C2=CC1=O (stereo not given)
inactive: outcome [1] | max response [2] -0.432% | outcome [3] | outcome [4] | max response [5] -4.63% | outcome [6] | Potency [7] | Potency [8] | outcome [9] | Potency [10] | Potency [11] | Potency [12] | Potency [13] | Potency [14] | Potency [15]

COc1cccc2c1c(O)c(C(=O)N(C)c1ccc(C(F)(F)F)cc1)c(=O)n2C
inactive: max response [1] -1.12% | max response [2] 3.79% | outcome [3] | max response [4] 0.95% | max response [5] 2.51% | outcome [6] | Potency [7] | Potency [8] | outcome [9] | Potency [10] | Potency [11] | Potency [12] | Potency [13] | Potency [14] | Potency [15]

C[C@H]1[C@H](C)CC[C@]2(C(=O)OC3OC(CO)C(O)C(O)C3O)CC[C@]3(C(=O)O)C(=CCC4[C@@]5(C)CC[C@H](O[C@@H]6O[C@@H](C)[C@H](OC7OC(CO)C(O)C(O)C7O)[C@@H](O)[C@H]6O)C(C)(C)C5CC[C@]43C)[C@H]12 (stereo not given in full)
inactive: max response [1] -1.78% | max response [2] 2.35% | outcome [3] | outcome [4] | max response [5] -8.63% | outcome [6] inactive [at 9.27 µM] | activity change, negative = cytotoxicity [7] -28.6% [at 11.6 µM] | activity change, negative = cytotoxicity [8] 3.53% [at 11.6 µM] | activity change, negative = cytotoxicity [9] 6.49% [at 11.6 µM] | activity change, negative = cytotoxicity [10] 4.54% [at 11.6 µM] | activity change, negative = cytotoxicity [11] -0.904% [at 11.6 µM] | activity change, negative = cytotoxicity [12] 6.98% [at 11.6 µM] | activity change, negative = cytotoxicity [13] 7.38% [at 11.6 µM] | activity change, negative = cytotoxicity [14] 2.97% [at 11.6 µM] | activity change, negative = cytotoxicity [15] -4.62% [at 11.6 µM]
